According to PubChem BioAssay (NCATS):
Where “and” joins values, the source holds several entries; their conditions need not be identical. Equal entries are not always repeated. Results filed as inconclusive are left out. The source holds several records for some structures; these can differ, active in one and inactive in another. Calls of active or inactive are those of the source. Calls follow the shape of the dose curve; as a rule, active = well fitted inhibition curve with a large enough effect; inconclusive = small, poorly fitted or top-dose-only effect; inactive = flat fitted curve, though single readings scatter.
Potency is read from the fitted curve at half-maximal effect.

Experiment: Primary qHTS for inhibitors of nuclear receptor binding SET domain protein 2 (NSD2) in an isogenic RCH-ACV NSD2 p.E1099K mutant (9B) (AID 1645876); also: nearly all actives have a fitted effect of over 70% in size
Settings: RCH-ACV (leukaemia line) NSD2 E1099K (9B) viability, CellTiter-Glo, 72 h; series mostly up to 44.9 µM
For `Nc1nccc(Oc2ccc(NC(=O)c3c[nH]cc(-c4ccc(F)cc4)c3=O)cc2F)c1Cl`, the Potency was 11.8 µM (active). In the case of `Nc1nc(NCCNc2ncc(-n3ccnc3)c(-c3ccc(Cl)cc3Cl)n2)ccc1[N+](=O)[O-]`, the Potency was 5.15 µM (active) and inactive. In the case of `CNC(=O)c1ccc(-c2cnc3ncc(Cc4ccc5ncccc5c4)n3n2)cc1F`, the Potency was “inactive”. In the case of `Nc1nc(-c2nn(Cc3ccccc3F)c3ncccc23)nc(N)c1N1CCOCC1`, the Potency was “inactive”. In the case of `Nc1ncnc2c1c(-c1cnc3[nH]ccc3c1)nn2C1CCCC1`, the Potency was 365 nM (active) and 417 nM (active). With `CC[C@H](CO)Nc1nc(NCc2ccccc2)c2ncn(C(C)C)c2n1` the Potency was 14.8 µM (active). For `CC(C)(O)CCc1ccc(OCc2cc(-c3cccc(OC(F)F)c3)c3ncccc3c2)cc1`, the Potency was 20.9 µM (active). In the case of `CC(C)c1ccccc1Cc1cc(C(=O)Nc2ccc(S(=O)(=O)c3ccccc3C(C)(C)C)cc2)c(O)c(O)c1O`, the Potency was 13.2 µM (active). For `Cc1cc(Nc2cc(NC(=O)c3c(Cl)cccc3Cl)ccn2)nc(N)n1`, the Potency was 0.417 µM (active). In the case of `OCc1ccc(-c2ccc(-c3ccc(CO)s3)o2)s1`, the Potency was 50.2 nM (active) and 934 nM (active). In the case of `COc1cc(-c2nn(C3CCC(N4CCN(C(C)=O)CC4)CC3)c3ncnc(N)c23)ccc1NC(=O)c1cc2ccccc2n1C` (stereo not drawn), the Potency was 183 nM (active) and 590 nM (active). In the case of `CN1CC[C@@H](c2c(O)cc(O)c3c(=O)cc(-c4ccccc4Cl)oc23)[C@@H](O)C1`, the Potency was 0.372 µM (active). For `Cn1c(CNc2ccc(C(=N)N)cc2)nc2cc(C(=O)N(CCC(=O)O)c3ccccn3)ccc21`, the Potency was “inactive”.
